“And” between values parts separate entries of the source, which are not always exact repeats. Equal values may be shown once. In all, about 5,500 compounds went through this assay and about 2,000 (36%) were called active. Roughly 18% stayed inconclusive and do not appear here. No stated cut-off is given here; in the data, active means normalized growth mostly below about 0.91 (no sharp cut-off); inconclusive means no clear call, values can overlap the other calls; inactive means mostly above about 0.92. Some of the results follow.
Assay: chemical genetic growth profiling, strain panel (AID 1159580);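 further: tested at 20 µM; growth read once vehicle control cultures reached saturation at 30 °C; 1 = growth at the plate median or of vehicle wells; lower values mean less growth of the strain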
Details: S. cerevisiae deletion strains, growth OD

Measured: normalized growth

Cc1cc(O)cc(O)c1C(=O)O
inactive: locus YAL021C, strain ccr4, active compounds read low 0.972 | locus YAL026C, strain drs2, active compounds read low 1.05 | locus YAL030W, strain snc1, active compounds read low 1.02 | locus YBL061C, strain skt5, active compounds read low 1.02 | locus YBR009C, strain hhf1, active compounds read low 1.01 | locus YBR021W, strain FUR4, active compounds read low 1.02 | locus YBR023C, strain chs3, active compounds read low 1.02 | locus YBR171W, strain sec66, active compounds read low 1.02 | locus YBR229C, strain ROT2, active compounds read low 1.02 | locus YBR231C, strain swc5, active compounds read low 1 | locus YBR279W, strain paf1, active compounds read low 1.02 | locus YCL011C, strain gbp2, active compounds read low 1.01 | locus YCL016C, strain dcc1, active compounds read low 0.984 | locus YCL029C, strain bik1, active compounds read low 1 | locus YCL061C, strain MRC1, active compounds read low 1.03 | locus YCL069W, strain vba3, active compounds read low 1.01 | locus YCR088W, strain abp1, active compounds read low 1.02 | locus YDL005C, strain med2, active compounds read low 1.03 | locus YDL035C, strain GPR1, active compounds read low 1.04 | locus YDL040C, strain nat1, active compounds read low 1.02 | locus YDL074C, strain BRE1, active compounds read low 1.03 | locus YDL101C, strain DUN1, active compounds read low 1 | locus YDL134C, strain PPH21, active compounds read low 1.04 | locus YDL185W, strain tfp1, active compounds read low 0.988 | locus YDL192W, strain arf1, active compounds read low 1.04 | locus YDR001C, strain nth1, active compounds read low 1.02 | locus YDR069C, strain doa4, active compounds read low 1.03 | locus YDR101C, strain arx1, active compounds read low 1.04 | locus YDR137W, strain rgp1, active compounds read low 1.03 | locus YDR159W, strain sac3, active compounds read low 1.06 | locus YDR162C, strain NBP2, active compounds read low 1.01 | locus YDR195W, strain ref2 0.986 | locus YDR297W, strain sur2, active compounds read low 1.02 | locus YDR318W, strain mcm21, active compounds read low 1.01 | locus YDR334W, strain swr1, active compounds read low 1.02 | locus YDR335W, strain msn5, active compounds read low 1.02 | locus YDR388W, active compounds read low 1 | locus YDR392W, strain spt3, active compounds read low 0.897 | locus YDR502C, strain sam2, active compounds read low 0.997 | locus YEL003W, strain gim4, active compounds read low 1.01 | locus YEL037C, strain rad23, active compounds read low 1.01 | locus YEL061C, strain CIN8 (second series), active compounds read low 1.01 | locus YEL061C, strain CIN8, active compounds read low 1.01 | locus YER015W, strain faa2, active compounds read low 1.01 | locus YER016W, strain bim1, active compounds read low 1.02 | locus YER110C, active compounds read low 0.982 | locus YER111C, strain swi4, active compounds read low 1.01 | locus YER155C, strain BEM2 (second series), active compounds read low 1.02 | locus YER155C, strain BEM2, active compounds read low 1 | locus YER167W, strain BCK2, active compounds read low 1.01 | locus YFR010W, strain ubp6, active compounds read low 1.02 | locus YGL078C, strain dbp3, active compounds read low 0.964 | locus YGL086W, strain mad1, active compounds read low 1.01 | locus YGL167C, strain pmr1, active compounds read low 1.02 | locus YGL173C, strain kem1, active compounds read low 1.04 | locus YGL227W, strain vid30, active compounds read low 1.01 | locus YGL240W, strain doc1, active compounds read low 1.02 | locus YGL248W, strain PDE1, active compounds read low 1.03 | locus YGL253W, strain hxk2, active compounds read low 1.05 | locus YGR078C, strain PAC10, active compounds read low 1.03 | locus YGR135W, strain pre9, active compounds read low 0.96 | locus YGR252W, strain gcn5, active compounds read low 1.06 | locus YHR013C, strain ard1, active compounds read low 1.02 | locus YHR027C, strain rpn1, active compounds read low 1.01 | locus YHR030C, strain SLT2, active compounds read low 1.1 | locus YHR079C, strain IRE1 (second series), active compounds read low 1 | locus YHR079C, strain IRE1, active compounds read low 1.08 | locus YHR094C, strain hxt1, active compounds read low 1.01 | locus YHR129C, strain ARP1, active compounds read low 1.02 | locus YHR142W, strain chs7, active compounds read low 1.01 | locus YHR200W, strain rpn10, active compounds read low 1 | locus YIL066C, strain RNR3, active compounds read low 1.03 | locus YIL073C, strain SPO22, active compounds read low 1 | locus YIL125W, strain kgd1, active compounds read low 0.993 | locus YIR030C, strain dcg1, active compounds read low 1.01 | locus YJL092W, strain hpr5, active compounds read low 1.02 | locus YJL095W, strain BCK1 (second series), active compounds read low 1.02 | locus YJL095W, strain BCK1, active compounds read low 1.04 and 1.07 | locus YJL115W, strain asf1, active compounds read low 1.02 | locus YJL129C, strain trk1, active compounds read low 1.03 | locus YJL134W, strain LCB3, active compounds read low 1.01 | locus YJL154C, strain vps35, active compounds read low 1.01 | locus YJL164C, strain tpk1, active compounds read low 0.997 | locus YJL166W, strain qcr8, active compounds read low 1.03 | locus YJL168C, strain set2, active compounds read low 1.02 | locus YJL187C, strain SWE1 (second series), active compounds read low 1.01 | locus YJL187C, strain SWE1, active compounds read low 1.02
